# Test results reported in PubChem BioAssay (EPA / NIEHS).
# Results filed as inconclusive are left out. Activity calls are given as the source filed them. The calls were made as follows, unless noted: active = hit-call score of the fitted dose curve at least 0.9, where 1 is the maximum; inconclusive = response in the unintended direction; inactive = score below 0.9.
# Tests used:
# [1] = target: human CYP2B6, CYP2B6 (gene 1555) (UniProt P20813); assay: NVS_ADME_hCYP2B6: NovaScreen (NVS) CYP450-related Enzyme Activity (ADME) Assay for human CYP2B6 (AID 2283101)
# Outline: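 Recombinant human CYP2B6 with fluorogenic substrate, read by fluorescence intensity 1 h after dosing. Primary screen in duplicate at 10 uM, actives followed in concentration series; signal loss relative to acetonitrile control.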
# [2] = target: human CYP1A2, CYP1A2 (gene 1544) (UniProt P05177); assay: NVS_ADME_hCYP1A2: NovaScreen (NVS) CYP450-related Enzyme Activity (ADME) Assay for human CYP1A2 (AID 2283102);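 as to AC50: fluorescence from turnover of a fluorogenic substrate by recombinant insect-cell CYP1A2; potency for inhibition since loss of fluorescence marks reduced CYP1A2 activity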
# Outline: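 Compounds were tested at 10 uM in duplicate against recombinant CYP1A2 produced in insect cells. Enzyme activity was measured by fluorescence 0.5 h after dosing, with loss of signal versus acetonitrile control. Active compounds were re-tested in concentration series.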
# [3] = target: Cytochrome P450 2C18 (Homo sapiens) (UniProt P33260); assay: NVS_ADME_hCYP2C18: NovaScreen (NVS) CYP450-related Enzyme Activity (ADME) Assay for human CYP2C18 (AID 2283103; active = hit-call score of the fitted dose curve at least 0.9, where 1 is the maximum; inactive = score below 0.9)
# Outline: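 Cell-free recombinant human CYP2C18 with fluorogenic substrate; fluorescence intensity read 0.5 h after dosing. Single-point screen at 10 uM in duplicate, then concentration-response up to 20 uM; loss of signal fitted against acetonitrile baseline.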
# [4] = target: human CYP2C8, CYP2C8 (gene 1558) (UniProt P10632); assay: NVS_ADME_hCYP2C8: NovaScreen (NVS) CYP450-related Enzyme Activity (ADME) Assay for human CYP2C8 (AID 2283104; active = hit-call score of the fitted dose curve at least 0.9, where 1 is the maximum; inactive = score below 0.9)
# Outline: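 Recombinant human CYP2C8 with fluorogenic substrate, 0.5 h, fluorescence intensity; signal loss fitted versus acetonitrile. Screened in duplicate at 10 uM, then actives run in concentration-response up to 20 uM.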
# [5] = target: human CYP2J2, CYP2J2 (gene 1573) (UniProt P51589); assay: NVS_ADME_hCYP2J2: NovaScreen (NVS) CYP450-related Enzyme Activity (ADME) Assay for human CYP2J2 (AID 2283106)
# Experimental: NVS_ADME_hCYP2J2 is a biochemical, single-readout assay that uses extracted gene-proteins in a cell-free assay. Measurements were taken 1 hour after chemical dosing in a 96-well plate.NVS_ADME_hCYP2J2 is one of one assay component(s) measured or calculated from the NVS_ADME_hCYP2J2 assay. It is designed to make measurements of enzyme activity, a form of enzyme reporter, as detected with fluorescence intensity signals by Fluorescence technology.Data from the assay component NVS_ADME_hCYP2J2 was analyzed into 1 assay endpoint. This assay endpoint, NVS_ADME_hCYP2J2, was analyzed in the positive analysis fitting direction relative to Acetonitrile as the negative control and baseline of activity. Using a type of enzyme reporter, loss-of-signal activity can be used to understand changes in the enzymatic activity as they relate to the gene CYP2J2. Furthermore, this assay endpoint can be referred to as a primary readout, because this assay has produced multiple assay endpoints where this one serves a enzymatic activity function. To generalize the intended target to other relatable targets, this assay endpoint is annotated to the cyp intended target family, where the subfamily is xenobiotic metabolism.
# Binding assays used specific radioligands (tritiated, iodinated) with non-radioactive competitive displacement ligands in agonist or antagonist protocols (as indicated) and various reference compounds and inhibitors to titrate specific binding to receptors and transporters. Most enzyme assays (CYPs, kinases, phosphatases, proteases, HDACs) used recombinant protein and specific substrates (fluorescence mostly, some colorimetric and radioactive) and inhibitors, followed by a biochemical separation of substrate and product. All assays for the biochemical HTS were initially run in duplicate at a single concentration (10 uM for CYP450 assays and 25 uM for all others). Assay-chemical combinations meeting a pre-defined threshold (e.g., 30% inhibition and other criteria defined below) were then run in singleton concentration-response format with maximum concentration of 20 uM for CYPs and 50 uM for all others. Each assay was run with positive and negative controls, and concurrent controls on every plate. The follow-up (secondary) screen tested active chemical-pairs in concentration series, as well as a few additional assays not tested in the primary screen, some selected negative inactives, and several cases re-run in the concentration series for confirmatory purposes.
# [6] = target: human CYP2C9, CYP2C9 (gene 1559) (UniProt P11712); assay: NVS_ADME_hCYP2C9: NovaScreen (NVS) CYP450-related Enzyme Activity (ADME) Assay for human CYP2C9 (AID 2283108)
# Outline: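 Fluorescence readout of CYP2C9 activity (SF9-expressed human enzyme) at 0.75 h. The primary screen used 10 uM in duplicate, with concentration-response follow-up for actives; acetonitrile was the negative control.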
# [7] = target: Cytochrome P450 2C19 (Homo sapiens) (UniProt P33261); assay: NVS_ADME_hCYP2C19: NovaScreen (NVS) CYP450-related Enzyme Activity (ADME) Assay for human CYP2C19 (AID 2283113);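 as to AC50: potency for inhibition seen as loss of fluorescent signal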
# Outline: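 Chemicals first screened in duplicate at 10 uM against recombinant human enzyme produced in insect cells; confirmed actives then run as concentration series. Fluorogenic substrate turnover read by fluorescence after 1 h, normalised to acetonitrile.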
# [8] = target: human CYP2D6, CYP2D6 (gene 1565) (UniProt P10635); assay: NVS_ADME_hCYP2D6: NovaScreen (NVS) CYP450-related Enzyme Activity (ADME) Assay for human CYP2D6 (AID 2283107)
# Outline: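 Compounds were first tested in duplicate at 10 uM against recombinant enzyme produced in insect cells, with substrate turnover measured by fluorescence after 1 hour. Decreased signal, referenced to acetonitrile vehicle, was taken as reduced enzyme activity. Active chemicals went on to concentration-response testing.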
# [9] = target: Cytochrome P450 3A4 (Homo sapiens) (UniProt P08684); assay: NVS_ADME_hCYP3A4: NovaScreen (NVS) CYP450-related Enzyme Activity (ADME) Assay for human CYP3A4 (AID 2283110)
# Outline: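 Compounds were first screened in duplicate at 10 uM against recombinant CYP3A4 produced in insect cells, then actives were run in concentration series. Enzyme activity was measured by fluorescence after 0.33 hour, with acetonitrile as baseline.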
# [10] = target: human CYP4F12, CYP4F12 (gene 66002) (UniProt Q9HCS2); assay: NVS_ADME_hCYP4F12: NovaScreen (NVS) CYP450-related Enzyme Activity (ADME) Assay for human CYP4F12 (AID 2283111)
# Outline: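 Cell-free fluorescence assay of recombinant human CYP4F12 activity on a specific substrate, read 0.5 h after dosing. Primary screen in duplicate at 10 uM, then concentration series for actives; loss of signal fitted against acetonitrile negative control.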
# Cytochrome P450 2C18 (Homo sapiens), sequence (P33260 whole entry, looked up): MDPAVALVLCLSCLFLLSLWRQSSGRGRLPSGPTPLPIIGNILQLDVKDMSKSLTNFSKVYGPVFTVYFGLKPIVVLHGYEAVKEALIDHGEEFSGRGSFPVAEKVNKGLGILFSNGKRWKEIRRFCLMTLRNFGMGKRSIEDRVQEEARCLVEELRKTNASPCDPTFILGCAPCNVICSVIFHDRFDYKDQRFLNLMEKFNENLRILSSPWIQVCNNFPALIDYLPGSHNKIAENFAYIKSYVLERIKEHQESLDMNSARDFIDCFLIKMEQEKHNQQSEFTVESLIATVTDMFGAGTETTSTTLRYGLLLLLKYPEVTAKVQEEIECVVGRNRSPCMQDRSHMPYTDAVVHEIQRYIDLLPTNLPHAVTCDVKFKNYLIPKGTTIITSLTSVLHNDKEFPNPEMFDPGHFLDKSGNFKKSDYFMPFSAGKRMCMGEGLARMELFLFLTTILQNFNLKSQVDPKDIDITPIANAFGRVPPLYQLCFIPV
# human CYP1A2, CYP1A2 (gene 1544), sequence (P05177 whole entry, looked up): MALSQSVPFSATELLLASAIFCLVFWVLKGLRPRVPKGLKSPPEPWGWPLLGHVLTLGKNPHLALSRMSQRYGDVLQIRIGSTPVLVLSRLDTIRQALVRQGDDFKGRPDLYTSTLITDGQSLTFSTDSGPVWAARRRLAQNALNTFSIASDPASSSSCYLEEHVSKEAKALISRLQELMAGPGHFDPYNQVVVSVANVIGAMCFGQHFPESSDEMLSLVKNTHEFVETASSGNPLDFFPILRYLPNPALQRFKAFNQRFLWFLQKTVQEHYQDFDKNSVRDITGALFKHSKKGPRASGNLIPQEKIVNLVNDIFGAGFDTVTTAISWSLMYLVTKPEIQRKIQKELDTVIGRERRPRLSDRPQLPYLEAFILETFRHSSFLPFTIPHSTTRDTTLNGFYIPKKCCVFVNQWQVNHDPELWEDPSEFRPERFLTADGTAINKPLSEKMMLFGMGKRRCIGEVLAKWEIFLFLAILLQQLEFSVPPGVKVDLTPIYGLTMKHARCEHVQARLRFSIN
# human CYP2J2, CYP2J2 (gene 1573), sequence (P51589 whole entry, looked up): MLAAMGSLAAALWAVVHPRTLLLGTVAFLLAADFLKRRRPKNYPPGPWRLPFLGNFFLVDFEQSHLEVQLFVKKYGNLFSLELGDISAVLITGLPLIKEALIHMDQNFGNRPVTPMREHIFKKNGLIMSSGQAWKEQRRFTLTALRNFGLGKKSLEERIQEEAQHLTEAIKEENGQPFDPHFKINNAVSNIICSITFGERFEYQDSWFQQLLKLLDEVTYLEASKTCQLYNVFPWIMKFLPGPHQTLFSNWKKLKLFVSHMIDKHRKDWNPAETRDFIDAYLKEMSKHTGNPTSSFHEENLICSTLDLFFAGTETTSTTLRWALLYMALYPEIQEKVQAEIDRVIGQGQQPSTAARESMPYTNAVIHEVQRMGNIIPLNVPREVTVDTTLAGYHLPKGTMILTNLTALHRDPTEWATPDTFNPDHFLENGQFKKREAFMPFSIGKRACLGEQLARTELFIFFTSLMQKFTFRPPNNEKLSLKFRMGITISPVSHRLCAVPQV
# human CYP2C9, CYP2C9 (gene 1559), sequence (P11712 whole entry, looked up): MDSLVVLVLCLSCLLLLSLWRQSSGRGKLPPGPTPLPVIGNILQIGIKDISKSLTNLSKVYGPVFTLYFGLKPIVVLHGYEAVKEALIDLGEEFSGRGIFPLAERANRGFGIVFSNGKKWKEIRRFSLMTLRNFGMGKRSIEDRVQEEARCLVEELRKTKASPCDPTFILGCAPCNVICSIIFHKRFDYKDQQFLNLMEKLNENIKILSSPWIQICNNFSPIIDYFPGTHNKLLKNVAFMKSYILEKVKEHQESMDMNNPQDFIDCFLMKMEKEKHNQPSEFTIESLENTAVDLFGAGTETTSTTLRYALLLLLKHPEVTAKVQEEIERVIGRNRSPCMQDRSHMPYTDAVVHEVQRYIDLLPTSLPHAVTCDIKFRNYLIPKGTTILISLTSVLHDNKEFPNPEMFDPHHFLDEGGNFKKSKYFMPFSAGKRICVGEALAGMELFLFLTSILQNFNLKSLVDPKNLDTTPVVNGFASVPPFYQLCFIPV
# human CYP2D6, CYP2D6 (gene 1565), sequence (P10635 whole entry, looked up): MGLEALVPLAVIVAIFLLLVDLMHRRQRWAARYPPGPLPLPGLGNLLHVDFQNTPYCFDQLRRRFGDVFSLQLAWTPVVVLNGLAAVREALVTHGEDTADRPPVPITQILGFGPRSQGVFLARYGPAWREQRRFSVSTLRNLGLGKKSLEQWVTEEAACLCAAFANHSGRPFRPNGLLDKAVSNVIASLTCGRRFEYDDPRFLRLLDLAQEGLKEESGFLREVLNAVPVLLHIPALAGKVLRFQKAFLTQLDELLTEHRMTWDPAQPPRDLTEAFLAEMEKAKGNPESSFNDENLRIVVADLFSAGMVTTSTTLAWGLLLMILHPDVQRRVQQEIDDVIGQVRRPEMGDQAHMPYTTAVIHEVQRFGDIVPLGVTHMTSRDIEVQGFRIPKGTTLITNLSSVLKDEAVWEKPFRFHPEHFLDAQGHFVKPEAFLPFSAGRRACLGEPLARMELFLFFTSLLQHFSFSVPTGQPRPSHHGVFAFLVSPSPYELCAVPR
# human CYP2C8, CYP2C8 (gene 1558), sequence (P10632 whole entry, looked up): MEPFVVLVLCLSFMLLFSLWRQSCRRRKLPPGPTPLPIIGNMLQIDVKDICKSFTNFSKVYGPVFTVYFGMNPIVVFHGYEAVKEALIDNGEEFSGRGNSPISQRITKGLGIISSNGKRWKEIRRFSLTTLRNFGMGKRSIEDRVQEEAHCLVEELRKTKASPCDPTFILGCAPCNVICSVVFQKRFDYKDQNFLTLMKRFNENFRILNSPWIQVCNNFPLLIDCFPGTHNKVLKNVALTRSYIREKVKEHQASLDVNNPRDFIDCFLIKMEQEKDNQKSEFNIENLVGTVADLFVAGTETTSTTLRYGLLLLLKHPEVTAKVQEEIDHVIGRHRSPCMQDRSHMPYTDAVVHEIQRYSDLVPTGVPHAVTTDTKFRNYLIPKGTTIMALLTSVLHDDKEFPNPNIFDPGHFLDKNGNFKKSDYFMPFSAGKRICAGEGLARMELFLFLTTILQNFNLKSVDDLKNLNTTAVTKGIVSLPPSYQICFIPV
# human CYP2B6, CYP2B6 (gene 1555), sequence (P20813 whole entry, looked up): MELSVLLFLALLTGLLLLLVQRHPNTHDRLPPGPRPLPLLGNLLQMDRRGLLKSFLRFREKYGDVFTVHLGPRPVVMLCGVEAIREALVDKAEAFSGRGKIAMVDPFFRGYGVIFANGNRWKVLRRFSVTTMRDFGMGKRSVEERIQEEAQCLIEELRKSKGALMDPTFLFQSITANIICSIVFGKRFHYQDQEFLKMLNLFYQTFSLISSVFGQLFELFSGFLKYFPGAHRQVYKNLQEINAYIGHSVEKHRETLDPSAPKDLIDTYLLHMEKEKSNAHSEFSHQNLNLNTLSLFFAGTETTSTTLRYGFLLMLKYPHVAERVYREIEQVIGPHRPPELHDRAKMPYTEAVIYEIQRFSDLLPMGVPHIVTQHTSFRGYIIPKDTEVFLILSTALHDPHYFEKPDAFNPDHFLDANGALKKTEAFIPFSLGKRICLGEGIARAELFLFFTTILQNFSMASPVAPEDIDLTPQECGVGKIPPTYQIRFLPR
# human CYP4F12, CYP4F12 (gene 66002), sequence (Q9HCS2 whole entry, looked up): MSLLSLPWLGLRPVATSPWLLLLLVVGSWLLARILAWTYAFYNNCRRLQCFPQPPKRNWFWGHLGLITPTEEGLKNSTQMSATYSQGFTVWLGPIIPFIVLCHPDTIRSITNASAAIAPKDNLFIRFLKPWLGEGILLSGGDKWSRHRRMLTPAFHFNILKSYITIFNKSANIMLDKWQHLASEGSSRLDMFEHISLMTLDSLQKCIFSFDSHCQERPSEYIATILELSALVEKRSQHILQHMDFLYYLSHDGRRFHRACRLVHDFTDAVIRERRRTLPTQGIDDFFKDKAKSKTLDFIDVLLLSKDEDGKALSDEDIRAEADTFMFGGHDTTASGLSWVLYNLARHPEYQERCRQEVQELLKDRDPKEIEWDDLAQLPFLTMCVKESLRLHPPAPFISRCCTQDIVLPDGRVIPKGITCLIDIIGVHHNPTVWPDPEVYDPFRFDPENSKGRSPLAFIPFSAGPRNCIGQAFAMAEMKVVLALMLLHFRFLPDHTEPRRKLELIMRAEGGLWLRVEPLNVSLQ
# Cytochrome P450 3A4 (Homo sapiens), sequence (P08684 whole entry, looked up): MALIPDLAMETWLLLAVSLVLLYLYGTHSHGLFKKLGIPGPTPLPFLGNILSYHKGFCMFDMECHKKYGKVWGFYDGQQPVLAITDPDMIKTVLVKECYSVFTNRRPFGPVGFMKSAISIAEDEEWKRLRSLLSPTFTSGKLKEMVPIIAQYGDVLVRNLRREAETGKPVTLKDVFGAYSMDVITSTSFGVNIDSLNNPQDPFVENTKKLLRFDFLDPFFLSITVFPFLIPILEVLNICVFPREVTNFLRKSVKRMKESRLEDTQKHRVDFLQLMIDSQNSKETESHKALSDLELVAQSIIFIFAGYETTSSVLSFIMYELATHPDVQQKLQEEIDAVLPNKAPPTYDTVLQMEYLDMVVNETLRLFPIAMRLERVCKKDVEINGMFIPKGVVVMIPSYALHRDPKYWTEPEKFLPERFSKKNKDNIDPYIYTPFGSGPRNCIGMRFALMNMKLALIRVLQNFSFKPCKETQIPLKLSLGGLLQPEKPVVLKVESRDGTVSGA
smiles,measurement,setting,value
CCOP(=S)(OCC)Oc1ccc2c(C)c(Cl)c(=O)oc2c1,AC50,[1],0.433 µM (active)
same,AC50,[2],1.17 µM (active)
same,AC50,[3],0.734 µM (active)
same,outcome,[4],inactive
same,AC50,[5],0.0646 µM (active)
same,AC50,[6],0.798 µM (active)
same,AC50,[7],0.428 µM (active)
CSc1nc(NC(C)C)nc(NC(C)C)n1,AC50,[2],5.92 µM (active)
same,outcome,[5],inactive
same,AC50,[7],13.4 µM (active)
CCC(=O)Nc1ccc(Cl)c(Cl)c1,AC50,[2],2.03 µM (active)
CCOP(=S)(OCC)Oc1ccc([N+](=O)[O-])cc1,AC50,[1],0.99 µM (active)
same,AC50,[2],2.2 µM (active)
same,AC50,[3],1.95 µM (active)
same,AC50,[5],0.609 µM (active)
same,outcome,[8],inactive
same,AC50,[6],2.62 µM (active)
same,AC50,[7],0.21 µM (active)
CCCCSP(=O)(SCCCC)SCCCC,AC50,[2],8.52 µM (active)
same,outcome,[8],inactive
same,outcome,[7],inactive
CCOP(=O)(SC(C)CC)N1CCSC1=O (stereo not given),AC50,[7],6.44 µM (active)
CC(COc1ccc(Oc2ccccc2)cc1)Oc1ccccn1 (stereo not given),outcome,[2],inactive
same,AC50,[7],13.7 µM (active)
CCOP(=O)(OCC)Oc1cc(C)nc(C(C)C)n1,AC50,[7],10 µM (active)
S=C1NCCN1,outcome,[3],inactive
same,outcome,[6],inactive
same,outcome,[7],inactive
CC1(C(=O)Nc2ccc(O)c(Cl)c2Cl)CCCCC1,AC50,[6],2.58 µM (active)
same,AC50,[7],6.6 µM (active)
C#CCC1=C(C)C(OC(=O)C2C(C=C(C)C)C2(C)C)CC1=O (stereo not given),AC50,[3],7.41 µM (active)
same,outcome,[4],inactive
same,AC50,[5],10 µM (active)
same,AC50,[6],7.23 µM (active)
CSc1nnc(C(C)(C)C)c(=O)n1N,outcome,[8],inactive
same,outcome,[7],inactive
COc1ccc(C(=CC(=O)N2CCOCC2)c2ccc(Cl)cc2)cc1OC,AC50,[3],7 µM (active)
same,AC50,[7],7.59 µM (active)
COc1cccc(C(=O)NN(C(=O)c2cc(C)cc(C)c2)C(C)(C)C)c1C,outcome,[6],inactive
same,AC50,[7],2.58 µM (active)
CNc1cnn(-c2cccc(C(F)(F)F)c2)c(=O)c1Cl,AC50,[2],5.43 µM (active)
same,AC50,[7],4.35 µM (active)
CCCCOC(=O)[C@@H](C)Oc1ccc(Oc2ccc(C#N)cc2F)cc1,AC50,[7],10 µM (active)
CON=C(C(=O)OC)c1ccccc1CON=C(C)c1cccc(C(F)(F)F)c1,AC50,[3],1.21 µM (active)
same,AC50,[7],2.26 µM (active)
CC(C)[C@H](C(=O)O[C@H](C#N)c1cccc(Oc2ccccc2)c1)c1ccc(Cl)cc1,AC50,[7],8.22 µM (active)
CC(=NC#N)N(C)Cc1ccc(Cl)nc1,AC50,[7],10 µM (active)
COP(=O)(OC)OC(Br)C(Cl)(Cl)Br (stereo not given),outcome,[8],inactive
same,outcome,[6],inactive
same,AC50,[7],7.79 µM (active)
CCCSP(=O)(OCC)SCCC,AC50,[8],7.87 µM (active)
CCNc1nc(Cl)nc(NC(C)(C)C#N)n1,outcome,[4],inactive
CCOP(=S)(OCC)Oc1cc(C)nc(C(C)C)n1,AC50,[7],4.82 µM (active)
CCC(=NOC/C=C/Cl)C1=C(O)CC(C2CCOCC2)CC1=O (stereo not given),outcome,[6],inactive
CCOP(=S)(OCC)OC(Cl)C(Cl)(Cl)Cl (stereo not given),AC50,[6],10 µM (active)
CC(C)=CC1C(C(=O)OCN2C(=O)C3=C(CCCC3)C2=O)C1(C)C (stereo not given),AC50,[3],4.3 µM (active)
same,AC50,[6],10 µM (active)
same,AC50,[7],6.88 µM (active)
C=C(C)[C@H]1Cc2c(ccc3c2O[C@@H]2COc4cc(OC)c(OC)cc4[C@@H]2C3=O)O1,AC50,[3],2.62 µM (active)
same,outcome,[9],inactive
same,AC50,[7],0.434 µM (active)
CSC1=N[C@@](C)(c2ccccc2)C(=O)N1Nc1ccccc1,AC50,[3],5.62 µM (active)
same,AC50,[7],0.776 µM (active)
CN(C)[C@@H]1C(=O)C(C(N)=O)=C(O)[C@@]2(O)C(=O)C3=C(O)c4c(O)cccc4[C@@](C)(O)[C@H]3[C@H](O)[C@@H]12,outcome,[8],inactive
same,AC50,[10],0.0105 µM (active)
